The values below come from PubChem BioAssay AID1209 (Sanford-Burnham Center for Chemical Genomics, 2008).

Screen size: about 190,000 compounds; about 810 (0.43%) were called active. This is one part of a sample in which actives are shown more often than they occur. Values without a mark were called inactive. Rule as the data show it: active = inhibition above about 50%; inactive = the rest.

What is called inhibition is the relative decrease from the control value, in per cent.

The target of this test is Mannose-6-phosphate isomerase (Homo sapiens) (UniProt P34949). As to the kind of experiment: MPI enzyme activity inhibition – biochemical, fluorescence intensity, coupled assay, primary screen (AID 1209).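 Also: plate controls were DMSO vehicle for no effect and wells lacking substrate for full effect.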 To be noted: purified PMI enzyme, at 20 µM, hits give high values.
Chain of Mannose-6-phosphate isomerase (Homo sapiens) (P34949 whole entry, looked up): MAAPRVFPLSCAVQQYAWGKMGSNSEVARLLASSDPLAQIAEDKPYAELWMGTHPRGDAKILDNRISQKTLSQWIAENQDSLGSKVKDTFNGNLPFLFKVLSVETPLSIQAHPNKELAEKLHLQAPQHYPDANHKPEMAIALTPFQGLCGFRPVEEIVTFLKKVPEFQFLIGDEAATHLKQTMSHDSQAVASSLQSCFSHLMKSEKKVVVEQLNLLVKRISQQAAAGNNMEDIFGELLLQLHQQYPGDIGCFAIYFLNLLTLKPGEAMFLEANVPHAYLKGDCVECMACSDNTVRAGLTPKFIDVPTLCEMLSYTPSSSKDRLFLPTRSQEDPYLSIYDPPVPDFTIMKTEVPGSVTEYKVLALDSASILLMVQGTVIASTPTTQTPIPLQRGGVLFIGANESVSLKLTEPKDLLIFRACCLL
Regarding `O=C1OC(Nc2ccc(F)cc2F)c2ccccc21` (configuration not stated), the inhibition was -10.1%.

On to `COc1ccc(Cc2nnc(N)s2)cc1OC`, for which the inhibition was -1.6%.

Turning to `CCCC(=O)NCCCc1nc2ccccc2n1C(C)C`, the inhibition was 2.7%.

Consider `Nc1cccc2cnccc12`, for which the inhibition was 68.5% (active).

For the compound `CCCSc1nnc2nc(C)cc(C)n12`, the inhibition is -2.6%.

As to `O=C(O)CCCC(=O)Nc1cc([N+](=O)[O-])ccc1O`, the inhibition is 9.3%.

As to `COc1ccc(C(=O)/C=C/C(=O)N(Cc2ccccc2OC)C(C(=O)NC2CCCCC2)c2ccncc2)c(O)c1` (configuration not stated), the inhibition is 13.1%.

Take `COc1ccccc1N1C(=N)S/C(=C\c2ccc(-c3ccccc3C(=O)O)o2)C1=O`: the inhibition is -36.9%.

In the case of `COc1ccc2c(c1)-c1nc(NC(=O)c3cccs3)sc1CC2`, the inhibition was 26.3%.

For the compound `COc1ccc(C(=O)N/N=C(/C)c2cccc(NC(=O)C(F)(F)F)c2)cc1`, the inhibition was 0.4%.

For the compound `Cc1ccccc1N=Cc1cc2c(cc1[N+](=O)[O-])OCO2`, the inhibition is 22.6%.

For `CCOC(=O)c1sc(NC(=O)c2cc(-c3ccc(C)cc3)nc3ccccc23)c(C#N)c1C`, the inhibition was 67.7% (active).

With `O=C(NCCc1c[nH]c2ccccc12)c1cccc(S(=O)(=O)Nc2ccccc2Cl)c1`, the inhibition is 20.2%.

Turning to `CCOC(=O)Cn1nc(C)n(-c2ccc(C(C)(C)C)cc2)c1=O`, the inhibition is 12.5%.

On to `O=C(COc1ccccc1C(=O)N/N=C\c1ccc(O)c(O)c1)N/N=C/c1ccc(O)c(O)c1`, for which the inhibition was 60.6% (active).

`COc1cc(/C=C2\SC(c3ccc(C)cc3)=NC2=O)ccc1O`: the inhibition was 14.1%.

As for `CCOc1ccc2nc(N(CCN(CC)CC)C(=O)c3cccc([N+](=O)[O-])c3)sc2c1`, the inhibition is 33.9%.

Take `CC1OC(OCC2OC(Oc3c(-c4ccc(O)cc4)oc4cc(O)cc(O)c4c3=O)C(O)C(O)C2O)C(O)C(O)C1O` (configuration not stated): the inhibition is 4.8%.

As to `CCS(=O)(=O)Nc1ccc2[nH]c(=O)[nH]c2c1`, the inhibition was 52.1% (active).

As to `CCOc1ccc(NC(=S)Nc2cccnc2)cc1`, the inhibition is 27.8%.

For the compound `[O-][N+]1=c2ccc(Nc3ccccc3)cc2=NC12CCCCC2`, the inhibition is 79.7% (active).

As for `COc1ccc(-n2c(=S)[nH]c3c(sc(=S)n3-c3ccccc3)c2=O)c(OC)c1`, the inhibition is 62.6% (active).

As for `OCc1ccc(O)c2ncccc12`, the inhibition is 27%.

`CCC(c1c(C)n(C)n(-c2ccccc2)c1=O)c1c(C)n(C)n(-c2ccccc2)c1=O`: the inhibition was -4.4%.

On to `COC(=O)C(C(=O)OC)=C(/C=C/C=C/N(C)C)N(C)C`, for which the inhibition is 2.5%.

In the case of `CCOc1ccc(/C=C/C(O)=C2/C(=O)NC3(C)CC2c2ccccc2O3)cc1OC` (configuration not stated), the inhibition is -21.3%.

`CSc1nc(=NC(C)=O)ss1`: the inhibition was 54.4% (active).

On to `O=C(Nc1cccc(C(=O)N2CCOCC2)c1)NC1CCCCC1`, for which the inhibition was 8.1%.

Consider `CC(C)(C)C(=O)CSc1nc2c(c(-c3cccs3)c1C#N)CCC2`, for which the inhibition was -25.9%.

As for `O=C(CSC(=S)N1CCCC1)c1cc(Br)cc(Br)c1O`, the inhibition is 33.3%.

Take `COc1cc([N+](=O)[O-])ccc1NC(=O)/C=C/C(=O)O`: the inhibition is -26.7%.

For the compound `COc1ccc(/C=N/Nc2cc(OC)ncn2)cc1`, the inhibition is 14.3%.

On to `Cc1ccc(OCC(=O)N/N=C/c2ccco2)cc1`, for which the inhibition is -1.5%.

As to `COCc1ccc(O)c2ncccc12`, the inhibition is 23.7%.

In the case of `Cc1sc2nc(CSc3ccccc3)nc(N3CCC(C(N)=O)CC3)c2c1C`, the inhibition was 13.3%.

In the case of `C1=C(c2ccc(-c3ccccc3)cc2)Nc2ncnn2C1c1ccco1` (configuration not stated), the inhibition was 52.3% (active).

As to `CCOC(=O)c1sc(=S)n(-c2ccccc2OC)c1N`, the inhibition was 21.8%.

Consider `COc1ccc2c(c1)-c1nc(/N=C/c3cccc(OC)c3O)sc1CC2`, for which the inhibition is 65.8% (active).

With `CCOC(=O)C(NC(=O)CC)(Nc1ccc(S(=O)(=O)Nc2ncccn2)cc1)C(F)(F)F` (configuration not stated), the inhibition is 0.5%.

With `O=C(CCNc1ccc(F)cc1)c1cccc([N+](=O)[O-])c1`, the inhibition is 47.5%.

As for `COC(=O)Cc1cn(-c2ncc(C(F)(F)F)cc2Cl)c2ccccc12`, the inhibition was 1.6%.

As for `CCCC(=O)C1=C(O)C(c2cccc(Oc3ccccc3)c2)CCC1=O` (configuration not stated), the inhibition is -21%.

With `CCCCn1c(-c2ccco2)n[nH]c1=S`, the inhibition is 5.8%.

Turning to `COCCN(CCOC)S(=O)(=O)c1ccc(C(=O)Nc2sc3c(c2C(N)=O)CCCCC3)cc1`, the inhibition is 3.2%.

With `CC1=NN(c2ccccc2)C(=O)/C1=C/C=C/c1ccc(N(C)C)cc1`, the inhibition is 14.6%.

For the compound `CC[n+]1ccccc1/C=C/Nc1ccccc1`, the inhibition was 62% (active).

On to `COc1ccc2c(c1)CC/C(=C/c1ccco1)C2=O`, for which the inhibition was 33.2%.

Take `COC(=O)c1cc(=O)nc2sc(-c3ccc(F)cc3)nn12`: the inhibition was 72.4% (active).

Regarding `CCC1N=C(SC)NC(C)=C1C(=O)c1ccccc1` (configuration not stated), the inhibition was -36.6%.

Consider `COc1ccccc1NS(=O)(=O)c1cccc(C(=O)NN=C2CCCCCC2)c1`, for which the inhibition was -1.7%.

As for `Cc1sc(NC(=O)CCl)c(C(=O)c2ccccc2)c1C`, the inhibition was 23.2%.

With `COc1ccc(C(=O)N/N=C(\C)CC(=O)N2CCN(C=O)CC2)cc1`, the inhibition is 5.1%.

As for `COc1ccc(S(=O)(=O)NCCSCc2ccco2)cc1`, the inhibition was 8.5%.

As for `c1ccc(-c2nnc(CSc3nncs3)o2)cc1`, the inhibition was 16.2%.

Regarding `Nc1[nH]n2c(=O)cc(-c3ccccc3)nc2c1N=Nc1ccc2c(c1)OCO2`, the inhibition is 28%.

In the case of `CC(C)(C)c1nn(-c2ccccc2)c2nc(Cl)c(C=O)cc12`, the inhibition is -1.5%.

Turning to `CCOC(=O)c1c2ccc(OCC(=O)N/N=C/c3ccccc3C(F)(F)F)cc2n2ccccc12`, the inhibition was 59.8% (active).

Regarding `Nc1cc2nsnc2cc1Br`, the inhibition was 61% (active).

As to `Cc1ccc(-c2cc(-c3ccccc3)nc(Cl)n2)cc1`, the inhibition was 16.6%.

Turning to `O=C1NC(=Nc2ccc(Cl)cc2)/C(=C/c2ccco2)S1`, the inhibition is 1.4%.

`O=C(O)CC1S/C(=N/N=C/c2ccc(-c3ccc(Cl)c([N+](=O)[O-])c3)o2)NC1=O` (configuration not stated): the inhibition was -9%.

As for `CCN(CC)S(=O)(=O)c1ccc(NC2c3ccccc3C(=O)N2CCN2CCOCC2)cc1` (configuration not stated), the inhibition is 18.5%.

Turning to `CCOC(=O)CSc1nc2ccccc2c(=O)n1CC1COc2ccccc2O1` (configuration not stated), the inhibition is -3.8%.

`COc1ccccc1CNc1ccc(N2CCCCC2)cc1`: the inhibition is 67.3% (active).

`CN(C)C(=O)N1CCC(C(=O)NCc2ccccc2Cl)CC1`: the inhibition was 3.2%.

For `C=CCn1c(NCCOC)nc2c1c(=O)n(C)c(=O)n2C`, the inhibition was -2.8%.

In the case of `N#Cc1ccc(NC(=S)NC(=O)CCc2ccc(S(=O)(=O)N3CCOCC3)cc2)cc1`, the inhibition was 8.9%.

In the case of `Cc1ccc(/C=C(/C#N)C(=O)NC(=O)Oc2ccccc2)cc1`, the inhibition is 4.9%.

In the case of `O=C(CCc1nc2ccccc2[nH]c1=O)OCC(=O)c1ccc(Cl)cc1`, the inhibition is 2.3%.

On to `COc1ccc(Cl)cc1N/C(N)=N/c1nc(CSc2ccc(C)cc2)cc(=O)[nH]1`, for which the inhibition was 3.7%.

As to `CC1=CC(=Nc2c(C)n(C)n(-c3ccccc3)c2=O)C=C(C)C1=O`, the inhibition is 83.8% (active).

In the case of `CC1=NOC(=O)/C1=C/c1ccc(-c2ccc(Cl)cc2)o1`, the inhibition is 21.9%.

On to `CCCCC(=O)Nc1sc(C(=O)N(CC)CC)c(C)c1C(=O)OC`, for which the inhibition was 58.3% (active).

For `Oc1ccc(/C=N/Nc2ccc(C(F)(F)F)cn2)cc1`, the inhibition is -2.8%.

On to `COc1ccccc1/C=N/Nc1cc(N(C)C)nc(N(C)C)n1`, for which the inhibition is 60.4% (active).

With `O=c1c2ccccc2sn1-c1ccc(S(=O)(=O)N2CCCC2)cc1`, the inhibition is 42.4%.

For `COc1ccc(-c2n[nH]c(C)c2-c2ccc(Cl)cc2)c(O)c1OC`, the inhibition is 6.7%.

Regarding `CC1CCCN(CCC(=O)Nc2ccc(Br)cc2)C1` (configuration not stated), the inhibition is -13.4%.

As for `CCC(=O)NC(c1cccs1)c1ccc2cccnc2c1O` (configuration not stated), the inhibition is 33.8%.

As to `CCN(CC)c1ccc(C=Nc2ccccc2C)c(O)c1`, the inhibition was 27.1%.

In the case of `CC(=O)C1=C(c2ccc(Br)cc2)C(=O)c2ccccc2C1=O`, the inhibition was 80.3% (active).

With `CCOC(=O)C1CCCN(Cc2cc(=O)oc3cc(C)ccc23)C1` (configuration not stated), the inhibition was -10.2%.

In the case of `CCS(=O)(=O)c1ccc2c(c1)N(S(=O)(=O)c1ccc(Cl)cc1)CC(C(=O)O)O2` (configuration not stated), the inhibition was -3.9%.

As for `CCOC(=O)C(=O)Nc1sc(C(=O)N2CCOCC2)c(C)c1C#N`, the inhibition is 2.7%.

Consider `Cc1ccc(S(=O)(=O)CCC(=O)Nc2ccc(F)cc2)cc1`, for which the inhibition is 6.5%.

Turning to `Cc1cccc(NC(=O)C2CCN(S(=O)(=O)c3c(C)noc3/C=C/c3ccco3)CC2)n1`, the inhibition is -3.8%.

Consider `CC(C)N(CC#CCC(O)(c1ccccc1)C1CCCC1)CCO` (configuration not stated), for which the inhibition was 58.1% (active).

As for `Cc1ccc(S(=O)(=O)/N=C2/C=C(C3C(=O)CC(C)(C)CC3=O)C(=O)c3ccccc32)cc1`, the inhibition was 9.6%.

With `Oc1ccc(/C=N/Nc2cc(N3CCCC3)nc(N3CCCC3)n2)cc1`, the inhibition is 32%.

In the case of `COc1ccc(-c2cc(C(=O)Nc3cc(S(=O)(=O)N4CCOCC4)ccc3N3CCOCC3)c3ccccc3n2)cc1`, the inhibition is -22.7%.

Regarding `CNC(=O)/C(C#N)=C/c1ccc(-c2ccc(OC)cc2[N+](=O)[O-])o1`, the inhibition was 28.2%.

Take `CCOc1ccccc1NC(=O)C1CCN(S(=O)(=O)c2c(C)noc2C)CC1`: the inhibition was 5.5%.

Regarding `O=[N+]([O-])C1=CC=C2C(=NC3(CCCCC3)N2O)C1=NCCc1ccccc1`, the inhibition was 62.9% (active).

Take `O=C1CCCC/C1=C/Nc1ccc2c(c1)OCO2`: the inhibition is -14.5%.

Regarding `O=C(COC(=O)c1cc(Cl)ccc1Cl)NCCN1C(=O)CSC1=O`, the inhibition is 0.7%.

Turning to `Cn1c(=O)c2c(ncn2CC(=O)Nc2cccc(S(=O)(=O)Nc3ccccc3F)c2)n(C)c1=O`, the inhibition was 25.8%.

As for `CC(=O)c1c(C)oc2c1C(=O)c1ccccc1C2=O`, the inhibition was 0.2%.

As to `CCOC(=O)C1CCN(Cc2ccc(OC)c(C)c2OC)CC1`, the inhibition was -4.3%.

For `CCOc1cc(/C=C2/C(=O)N(c3ccccc3)N=C2C)ccc1OC(=O)c1cccs1`, the inhibition was 13.1%.

Regarding `CN=c1scc(-c2ccco2)n1/N=C/c1ccc(O)c(O)c1`, the inhibition was 53% (active).

Consider `Cc1ccc(NC2=C/C(=N\S(=O)(=O)c3cccs3)c3ccccc3C2=O)c(C)c1`, for which the inhibition is 0.2%.

Regarding `CCC(=O)Nc1cc2nn(-c3ccc(C)cc3)nc2cc1C`, the inhibition is -2.8%.
